Out of some 290,000 compounds screened, about 11,000 (3.8%) were called active. This excerpt belongs to a sample that is enriched for actives. Values without a mark were called inactive.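 How the source made its calls: active means mean replicate inhibition above about 79%, with every replicate also reaching it (limit read from the data); inconclusive means only one of the two criteria met; inactive means mean below limit and not every replicate reaching it.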

For the assay, the target named is FAD-linked sulfhydryl oxidase ALR (Homo sapiens) (UniProt P55789). The experiment in a line: inhibitors of human ALR sulfhydryl oxidase, primary screen, biochemical, H2O2 detection, HRP-luminol luminescence, single point (AID 485317). The note with it: purified ALR, DTT oxidation, hits give high values, concentration not given here.
Chain of FAD-linked sulfhydryl oxidase ALR (Homo sapiens) (P55789 whole entry, looked up): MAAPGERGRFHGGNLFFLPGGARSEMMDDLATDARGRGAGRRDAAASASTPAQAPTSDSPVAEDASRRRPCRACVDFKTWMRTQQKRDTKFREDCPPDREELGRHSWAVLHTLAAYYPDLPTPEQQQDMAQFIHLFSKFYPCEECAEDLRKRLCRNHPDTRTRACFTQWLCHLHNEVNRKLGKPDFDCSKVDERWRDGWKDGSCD
Take `O=C(NCc1ccccc1)C1=C[C@@H](c2ccccc2)C[C@@H](OCCCCO)O1`: the inhibition (in general, the relative decrease from the control value, in per cent) was -16.2%. Consider `CC(CC(=O)N1CCN(c2ccccc2)CC1)c1ccccc1` (stereo not given), for which the inhibition was 98.4% (active). For the compound `CC(C)(C)S(=O)(=O)c1ccccc1-c1noc(-c2ccccc2)c1C(N)=O`, the inhibition was -2.96%. The same measure for `O=C(CNC(=O)C1COc2ccccc2O1)N/N=C/c1cc(Br)c(O)c(Br)c1` (stereo not given): 66.1%; for `COc1cc(Cl)c(C)cc1NC(=O)CSc1nnc(-c2ccco2)n1CC(C)C`: 2.64%; for `CC(OC(=O)CCC(=O)c1ccccc1)C(=O)Nc1ccc(F)cc1` (stereo not given): -4.58%. As for `CC1Cc2ccccc2N1S(=O)(=O)c1cccc(C(=O)OCC(=O)N2CCOCC2)c1` (stereo not given), the inhibition is 2.06%. Regarding `Cc1cccc(NC(=O)c2nc(S(=O)(=O)Cc3ccccc3)ncc2Cl)c1`, the inhibition is 4.68%.

On to `CCCCN1C(=O)C(=O)N(CC(=O)Nc2cccc(C(C)=O)c2)C1=O`, for which the inhibition was 1.6%. The figure for `Cc1ccc(-c2nn(-c3ccc(F)cc3)cc2C(=O)NCC(c2cccs2)N2CCOCC2)cc1` (stereo not given) is -3.7%; for `N#Cc1c(-c2cccs2)nc(SCC(=O)c2ccc(Br)cc2)[nH]c1=O` it is 98.5% (active); for `Cc1cc(C(=O)CCC(=O)NNC(=O)c2ccccc2O)c(C)s1` it is 8.1%.

On to `Cc1c(OC(C)C(=O)N[C@@H](Cc2ccccc2)C(=O)O)ccc2c3c(c(=O)oc12)CCCC3` (stereo not given in full), for which the inhibition was 86.8% (active).

Take `COc1cc([N+](=O)[O-])ccc1NC(=O)COC(=O)CCOc1ccc(C)cc1`: the inhibition was 24.6%. Take `O=C(O)Cc1ccc(NC(=O)Nc2cccc3ccccc23)cc1`: the inhibition was -53.7%. The figure for `CC1CCCC(NC(=O)c2cccc(N3CCCC3=O)c2)C1C` (stereo not given) is 0.109%; for `CC(C)(C)c1ccc(C(=O)NCc2ccco2)cc1` it is 1.34%; for `O=C(c1ccc2ccccc2n1)N1CCN(c2ccccc2Cl)CC1` it is 2.19%.

On to `Cc1ccc(NC(=O)CN2CCC3(O)CCCCC3C2c2ccc3c(c2)OCO3)c(C)c1` (stereo not given), for which the inhibition was 6.21%.

Regarding `COc1cccc(OC)c1C(=O)Nc1sc2c(c1C(N)=O)CCCC2`, the inhibition was -6.93%. With `O=C(CSC1CC(=O)N(CCc2ccccc2)C1=O)Nc1ccc(Cl)cc1` (stereo not given), the inhibition is 93.5% (active). The same measure for `COc1ccc(-c2cc(C(=O)Nc3ccccc3O)c3ccccc3n2)cc1`: -22.7%; for `O=C(Nc1ccc(NC(=O)c2ccccc2F)cc1)c1ccccc1F`: -9.75%; for `COc1ccccc1-c1nnc(-c2ccc(F)cc2)o1`: 2.91%. Consider `CCOc1ccccc1Nc1nnc(SCC(=O)NCC2CCCO2)s1` (stereo not given), for which the inhibition is 1.03%. As for `C[C@@H]1CN([C@@H](C)CO)C(=O)c2cccc(NS(=O)(=O)c3ccc(F)cc3)c2O[C@H]1CN(C)C(=O)NC1CCCCC1`, the inhibition is -2.04%. The figure for `O=C(Nc1ccn(Cc2ccccc2F)n1)c1ccc(COc2ccc(Cl)cc2Cl)o1` is -9.12%. As to `COc1ccc(OC)c(Nc2nc(-c3ccc(O)c(O)c3)cs2)c1`, the inhibition is 94.7% (active). As for `O=C(O)c1cccc(S(=O)(=O)N2CC=C(c3ccccc3)CC2)c1`, the inhibition is 3.35%. Take `COC(=O)NNC1=CC(=O)CC(C)(C)C1`: the inhibition is 5.45%.

Regarding `CN(NS(=O)(=O)c1cccs1)c1ncc(C(F)(F)F)cc1Cl`, the inhibition was -1.63%. The figure for `COc1ccc(-c2nc(CS(=O)CC(=O)NCc3ccccc3)c(C)o2)cc1OC` (stereo not given) is 98.9% (active). The figure for `O=C(OCCOCn1cc(Br)c(=O)[nH]c1=O)c1ccccc1` is 18.4%; for `Cc1ccc(S(=O)(=O)N2[C@@H](c3ccccc3F)C(C(=O)O)=CC[C@H]2c2ccc(Cl)cc2)cc1` it is 2.55%.

As for `Cc1ccc(Nc2nnc(SCc3ccccc3)s2)cc1`, the inhibition was -12.9%.

Consider `Cc1cc(NC(=O)CSCC(=O)NC(C)c2ccccc2)no1` (stereo not given), for which the inhibition was -11.9%. The same measure for `CCCC(=O)NC(C)C(c1cccs1)N1CCN(c2ccccc2)CC1` (stereo not given): 97.6% (active); for `CC1CCCCC12NC(=O)N(CC(=O)OCc1c(F)cccc1Cl)C2=O` (stereo not given): 25.1%. The same measure for `O=C(Nc1ccccc1)Nc1ccccc1C(=O)NCc1ccco1`: -2.76%; for `CCCCn1c(=S)[nH]c2cc(S(=O)(=O)N3CCCCC3)ccc21`: 9.62%; for `CC1CCN(C(=O)COC(=O)c2cc(=O)[nH]c3ccccc23)CC1`: 2.67%. The figure for `S=c1[nH]nc(-c2ccco2)n1/N=C/c1ccccc1` is 94.9% (active); for `COc1ccc2cc(C(=O)NCC3CCCO3)[nH]c2c1` (stereo not given) it is -17.8%. Turning to `CC(C)(C)OC(=O)C[C@@H]1C/C=C\C[C@@H](CC(=O)N(CCO)Cc2ccccc2)C(=O)N[C@H](Cc2ccccc2)COC1=O`, the inhibition is -5.13%. `CN1c2ccc([N+](=O)[O-])cc2C(C)(C)C12C=Cc1cc(C(=O)O)ccc1O2` (stereo not given): the inhibition was 97.9% (active). As to `COc1ccc(-c2nc3cnccn3c2NC(C)(C)CC(C)(C)C)cc1O`, the inhibition was 99.6% (active). On to `NS(=O)(=O)c1ccc(NC(=O)COC(=O)CCc2c[nH]c3ccccc23)cc1`, for which the inhibition was 23.6%.

Regarding `CN(CC(=O)NC1CCN(Cc2ccccc2)CC1)S(=O)(=O)c1ccc(Cl)s1`, the inhibition was -2.03%. The figure for `O=C(COc1ccccc1F)NNC(=O)c1cc(Br)ccc1Cl` is -9.96%. With `CN(CC(=O)Nc1cccc(F)c1)C(=O)C1CC(=O)N(CCc2ccccc2)C1` (stereo not given), the inhibition was -3.35%. As for `O=C(Nc1cccc(F)c1)c1cc(-c2ccco2)nc2ccccc12`, the inhibition was 5.76%.

As to `Cc1ccc(NC(=O)CSc2nc(CSc3ccc(C)cc3)cc(=O)[nH]2)cc1`, the inhibition was 6.9%. Regarding `CCN1C(=O)c2cccc3c(N)ccc1c23`, the inhibition is 99.2% (active).

Turning to `Cc1occc1C(=O)Nc1cccc(S(=O)(=O)N2CCOCC2)c1`, the inhibition was -1.99%. The same measure for `CCc1ccc(C(=O)NC(=S)Nc2ccccc2N2CCOCC2)cc1`: -1.76%; for `O=C(O)c1cccc(NC(=S)N/N=C/c2c[nH]c3ccccc23)c1`: 98.2% (active); for `Cc1ccc(S(=O)(=O)N2CCCCC2)cc1NC(=O)CCNC(=O)c1ccccc1`: -5.33%.

Take `COc1ccc(-c2nnc(SCC(=O)c3ccc4c(c3)OCCO4)o2)cc1`: the inhibition was 4.53%.

Take `CC(=O)N1CC(=O)N(CC(=O)Nc2ccc(Br)cc2)C1=S`: the inhibition is 99.4% (active). The figure for `Cc1cccc(NC(=O)COC(=O)CCc2ccccc2)c1C` is -8.62%. The figure for `Cc1cc(=O)oc2c(C)c(OCC(=O)NCCN3CCOCC3)ccc12` is -3.13%; for `CCOC(=O)c1c(NC(=O)C(C)Sc2c[nH]c3ccccc23)sc2c1CCC2` (stereo not given) it is 94.5% (active); for `CCCc1nnc(NC(=O)CN2C(=O)c3ccccc3S2(=O)=O)s1` it is 1.19%.

In the case of `O=C(CSc1nc(-c2ccccc2)cs1)Nc1cccc([N+](=O)[O-])c1`, the inhibition is 98% (active). `Cc1[nH]c2ccccc2c1/C=N\NC(=O)Cn1nnc(-c2ccccc2)n1`: the inhibition is -18.5%. The figure for `O=C(CSc1nc2ccccc2s1)Nc1ccc(C(=O)O)cc1` is -1.73%; for `Cn1cncc1C#Cc1c(-c2ccsc2)sc2ccccc12` it is 1.87%; for `S=C(Nc1ccc(Br)cc1)NC1CCN(Cc2ccccc2)CC1` it is 17%. For the compound `CCC1S/C(=N/N=C/c2ccco2)NC1=O` (stereo not given), the inhibition was -6.96%.

Take `COc1ccc(NC(=O)CSc2nc(SC)ns2)c(OC)c1`: the inhibition was 84.5% (active).

In the case of `Cc1n[nH]c(=O)c2c(NC(=O)CSc3ccccc3F)oc(C)c12`, the inhibition was 1.87%. Consider `Cc1ccc(Cl)cc1NC(=O)C1CCCN(c2cnccn2)C1` (stereo not given), for which the inhibition is -6.26%. As for `O=c1oc(-c2ccco2)nc2sc3c(c12)CCCCC3`, the inhibition is 88.4% (active). The same measure for `N#Cc1cccc(OC(=O)c2ccc3c(=O)n4c(nc3c2)CCC4)c1`: 43.5%; for `COc1ccc(N2CCN(C(=O)CNC(=O)c3ccc(C(C)(C)C)cc3)CC2)cc1`: -2.48%; for `CCOC(=O)C1CCN(C(=O)CN2C(=O)NC(C)(c3ccc4cc(OC)ccc4c3)C2=O)CC1` (stereo not given): -7.42%. The figure for `COC(=O)c1ccc(NS(=O)(=O)c2cc3c4c(c2)C(C)C(=O)N4CCC3)cc1` (stereo not given) is -2.24%; for `CC1CCCN(Cc2nc3c(c(=O)n(C)c(=O)n3C)n2CC(=O)c2ccccc2)C1` (stereo not given) it is -8.6%.

For `CCN(CC(=O)Nc1ccccc1C(F)(F)F)C(=O)CSCc1c(C)noc1C`, the inhibition is 6.19%. The same measure for `COc1ccc(C(=O)c2c3ccc([N+](=O)[O-])cc3[n+]([O-])n2CCCN)cc1`: -50.8%; for `COc1ccc(S(=O)(=O)/N=C2\C=C(NS(=O)(=O)c3ccccc3)C(=O)c3ccccc32)cc1`: 87.5% (active). The figure for `Cn1c(SCC(=O)N2CCCCC2)nc2c(c1=O)SCC2` is -0.76%. For `CC(=O)Nc1cccc(C(=O)OCC(=O)NCc2cc(C)c(O)c(C)c2)c1`, the inhibition is 25.7%.

With `C=CC(COCc1ccccc1)N(CC(=O)OC)S(=O)(=O)c1cc(Br)ccc1OC` (stereo not given), the inhibition is -15.6%. Consider `CCCCn1c(N)c(N(CCC(C)C)C(=O)CC2OC(=O)c3ccccc32)c(=O)[nH]c1=O` (stereo not given), for which the inhibition was -12.6%. Consider `CN1CCN(S(=O)(=O)c2cccc(C(=O)Nc3sccc3C#N)c2)CC1`, for which the inhibition was 6.71%.

Take `COC(=O)CN1C(=O)C(O)=C(C(C)=O)C1c1ccc([N+](=O)[O-])cc1` (stereo not given): the inhibition is -8.67%. On to `CCOC(=O)c1c(-c2ccccc2)oc2cc(Br)c(O)cc12`, for which the inhibition is 13.2%.

Regarding `O=C(COc1ccc(Br)cc1F)NCC1(N2CCCCC2)CCCCC1`, the inhibition was 2.53%. Consider `Cc1ccc(-c2csc(NCCc3nc4cc(Cl)c(Cl)cc4n3CCOCCO)n2)cc1`, for which the inhibition is -6.99%.

The values are drawn from PubChem BioAssay AID485317 (Broad Institute, 2010).
